This is an account of results in PubChem BioAssay AID1362 (SRMLSC, 2008).

Screen size: about 190,000 compounds; about 4,000 (2.1%) were called active. Cut-off read from the data, not from the text of the source: active = inhibition above about 58%; inactive = the rest, inconclusive results apart; tested in S. cerevisiae. What follows is part of a selection rich in actives, with near analogues and random picks from the rest.

A short description of the assay: growth inhibition of WT strain, primary screen, mitochondrial fusion inhibitor project, WT and mutant strains, chemical genetic (AID 1362). The conditions noted are these: mitochondrial fusion phenotypic screen, at 10 µM.
Setting [1] is: WT strain, growth inhibition, stronger effect = higher value.

Usually inhibition stands for the drop in the measured response relative to a control, in per cent. On to `O=[N+]([O-])c1ccc(Sc2n[nH]c(-c3ccco3)n2)nc1`, for which the inhibition was -3.94% (inactive) under setting [1] and -1.1% (mutant strain inhibition).
In the case of `CC1(C)C2CCC1(C)C(OC(=O)CCn1ccnc1)C2` (centres undefined), the inhibition reads like this: under setting [1], -4.41% (inactive); (mutant strain inhibition) -8.76%.
Taken in the same sequence, the figures for `CC(C)(C)Cc1nnc(NC(=O)c2cc(-c3ccccc3)nc3ccccc23)s1` were 34.7% (inactive) and 9.7%.
The corresponding values for `O=C(NC1(C(F)(F)F)NC(=O)N(C2CCCCC2)C1=O)c1ccco1` (centres undefined) are -16.6% (inactive) and -15.1%.
For `CC(Nc1nc(N2CCOCC2)nc2ccccc12)c1ccccc1` (centres undefined), the inhibition is, setting by setting: under setting [1], 7.41% (inactive); (mutant strain inhibition) -4.07%.
With `O=C(/C(=N\O)n1cncn1)c1ccc(Br)cc1Br`, the inhibition is 86.5% (active) under setting [1] and -4.91% (mutant strain inhibition).
For `Cc1cccc(C(=O)NCC(=O)OCC(=O)N2CC3(C)CC2CC(C)(C)C3)c1` (centres undefined), the inhibition was -4.43% (inactive) under setting [1] and 5.06% (mutant strain inhibition).
Taken in the same sequence, the figures for `Cc1nc2ccccc2cc1OCc1ccc(F)cc1` were -15.6% (inactive) and -4.03%.
As for `C=CCNC(=S)NNC(=O)c1ccc(Br)o1`, the inhibition reads like this: under setting [1], -3.81% (inactive); (mutant strain inhibition) 3.41%.
For `CC1(c2ccccc2)CC(C)(C)N(C(=O)c2cc([N+](=O)[O-])cc([N+](=O)[O-])c2)c2ccccc21` (centres undefined), the inhibition reads like this: under setting [1], 57% (inactive); (mutant strain inhibition) 35.9%.
As to `CCN1CCC2(CCN(Cc3cn[nH]c3-c3ccc(OC)c(F)c3)C2)C1` (centres undefined), the inhibition is -2.46% (inactive) under setting [1] and -5.08% (mutant strain inhibition).
For `CC(Sc1nc2ccccc2c(=O)n1Cc1ccco1)C(=O)c1ccccc1` (centres undefined), the inhibition under setting [1] was 69.4% (active) and the inhibition (mutant strain inhibition) is 31.3%.
For `CCC1(CC)Cc2ccccc2-c2nc3ccccc3c(=O)n21`, the inhibition runs as follows: under setting [1], -30.3% (inactive); (mutant strain inhibition) 0.33%.
In the case of `COCCN(C(=O)c1ccccc1F)c1c(N)n(Cc2ccccc2)c(=O)[nH]c1=O`, the inhibition is, setting by setting: under setting [1], 4.27% (inactive); (mutant strain inhibition) 0.13%.
The corresponding values for `CCCc1noc2c1/C(=N\O)CCC2` are -2.57% (inactive) and -4.14%.
For the molecule `COc1ccc(/C=C/C(=O)OCC(=O)Nc2cccc(Oc3ccccc3)c2)c(OC)c1`, the inhibition runs as follows: under setting [1], 7.56% (inactive); (mutant strain inhibition) 8.13%.
Regarding `Oc1ccc(CNc2ccccc2O)cc1`, the inhibition by setting is: under setting [1], 62% (active); (mutant strain inhibition) 57.4%.
As for `COc1ccc(N2CCN(c3ccc([N+](=O)[O-])nc3)CC2)cc1`, the inhibition under setting [1] was 15.8% (inactive) and the inhibition (mutant strain inhibition) was 8.11%.
Taken in the same sequence, the figures for `Cc1ccc(S(=O)(=O)N(C)C)cc1NC(=O)COC(=O)C1COc2ccccc2O1` (centres undefined) were -0.23% (inactive) and -14.6%.
Consider `S=C(NCc1ccco1)Nc1ccc2c(c1)OCCO2`, for which the inhibition was -2.47% (inactive) under setting [1] and 9.66% (mutant strain inhibition).
Take `O=C(Nc1ccccc1Cl)/C(Cl)=C(\Cl)S(=O)c1ccccc1` (centres undefined): the inhibition was 95.8% (active) under setting [1] and 92.8% (mutant strain inhibition).
With `O=Cc1cn(Cc2ccccc2)nc1-c1cccnc1`, the inhibition runs as follows: under setting [1], -22.6% (inactive); (mutant strain inhibition) 3.85%.
The corresponding values for `Cc1ccc(OCC(=O)N/N=C/c2ccncc2)cc1` are -0.91% (inactive) and -0.34%.
In the case of `CSC(=S)N/N=C/c1c[nH]c2ccccc12`, the inhibition by setting is: under setting [1], 65.8% (active); (mutant strain inhibition) 13.3%.
As to `N#Cc1c(N)nc2c(c1N)CC(C(F)(F)F)O2` (centres undefined), the inhibition was -7.69% (inactive) under setting [1] and 1.1% (mutant strain inhibition).
Consider `CC(=O)c1cnc(-c2ccccc2)s1`, for which the inhibition under setting [1] was 3.8% (inactive) and the inhibition (mutant strain inhibition) worked out at -4.54%.
As to `CC(C)(CNC(=O)c1cc(=O)[nH]c2ccccc12)N1CCOCC1`, the inhibition is -13.2% (inactive) under setting [1] and -2.01% (mutant strain inhibition).
In the case of `Cc1cc(C)cc(NC(=O)CSc2ccccc2)c1`, the inhibition was -4.46% (inactive) under setting [1] and -13.2% (mutant strain inhibition).
Regarding `COc1ccc(-c2ccc(CNCCCN3CCOCC3)o2)cc1Cl`, the inhibition by setting is: under setting [1], 6.85% (inactive); (mutant strain inhibition) 12.6%.
Take `COc1ccc(CN2CC(C(=O)NCCN3CCN(c4ccccc4F)CC3)CC2=O)cc1` (centres undefined): the inhibition is 5.07% (inactive) under setting [1] and 14.3% (mutant strain inhibition).
For `Cc1nnc(SCC(=O)N2CCc3ccccc3C2)s1`, the inhibition under setting [1] is 3.58% (inactive) and the inhibition (mutant strain inhibition) is -9.75%.
The corresponding values for `COc1ccc(-n2cc(CN(C)Cc3n[nH]c(=O)[nH]3)c(-c3cccc(F)c3)n2)cc1` are 7.75% (inactive) and 8.93%.
With `Cc1cccc2cc3c(N)c(C(=O)N4CCCc5ccccc54)sc3nc12`, the inhibition reads like this: under setting [1], 62.1% (active); (mutant strain inhibition) 57.1%.
Turning to `Cc1noc(COc2ccccc2OCC(O)CNC(C)(C)C)n1` (centres undefined), the inhibition is -1.99% (inactive) under setting [1] and -4.87% (mutant strain inhibition).
The corresponding values for `COc1ccc(NC(=O)c2nc(-n3nc(C)cc3C)ccc2Cl)cc1Cl` are 5.72% (inactive) and -16.9%.
On to `CCN=C1SC(CC(=O)Nc2ccc(C)cc2)C(=O)N1CC` (centres undefined), for which the inhibition reads like this: under setting [1], -14.8% (inactive); (mutant strain inhibition) 6.26%.
Take `c1ccc(-c2cc3c(NCC4COc5ccccc5O4)ncnc3s2)cc1` (centres undefined): the inhibition runs as follows: under setting [1], 82% (active); (mutant strain inhibition) 45.9%.
As to `Cc1cccc(-c2ncc(CN3CCC(CO)(CCCc4ccccc4)CC3)cn2)c1`, the inhibition by setting is: under setting [1], 84.8% (active); (mutant strain inhibition) 70.5%.
Regarding `CC1CC2=C(CC1/C=N/NC(N)=S)C(C)(C)CCC2` (centres undefined), the inhibition is 67.3% (active) under setting [1] and 64.1% (mutant strain inhibition).
Consider `CC(=O)NC(NC(=S)Nc1c(C)n(C)n(-c2ccccc2)c1=O)C(Cl)(Cl)Cl` (centres undefined), for which the inhibition is 15.8% (inactive) under setting [1] and 0.58% (mutant strain inhibition).
Regarding `CSc1ccc(/C=N/N2CCN(Cc3ccccc3Cl)CC2)cc1`, the inhibition is, setting by setting: under setting [1], 43.5% (inactive); (mutant strain inhibition) 23.8%.
As to `N#CCCN(CCC#N)c1nnc(-c2ccccc2)s1`, the inhibition is 73.6% (active) under setting [1] and -2.41% (mutant strain inhibition).
